Source: PubChem BioAssay (NCI)
Values joined by “and” are separate entries in the source; they are usually repeats but may differ in a detail not shown here. Identical values can stand only once. About 83,000 compounds went through this panel and 20% of them were active in at least one assay; those are over-represented in the sample as a whole.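 Values shown are percent growth following 48 h exposure of cells in 96-well plates to a single concentration of compound; below 10 was considered active.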

What was measured:
Assay in all cases: NCI-60 one-dose screen, 48 h (100 = growth as untreated, 0 = no growth, -100 = all killed)
Details in all cases: 10 µM unless noted
NCI-H23 lung = system: NCI-H23 lung
NCI-H226 lung = system: NCI-H226 lung
NCI-H322M lung = system: NCI-H322M lung
HOP-62 NSCLC = system: HOP-62 NSCLC
NCI-H460 lung = system: NCI-H460 lung
HOP-92 NSCLC = system: HOP-92 NSCLC
NCI-H522 lung = system: NCI-H522 lung
A549/ATCC NSCLC = system: A549/ATCC NSCLC
786-0 renal = system: 786-0 renal
DU-145 prostate = system: DU-145 prostate
K-562 leukemia = system: K-562 leukemia
MALME-3M melanoma = system: MALME-3M melanoma
MDA-MB-231 breast = system: MDA-MB-231 breast
RXF 393 renal = system: RXF 393 renal
SF-268 CNS = system: SF-268 CNS
SF-295 CNS = system: SF-295 CNS
SF-539 CNS = system: SF-539 CNS
UACC-257 melanoma = system: UACC-257 melanoma
M14 melanoma = system: M14 melanoma
COLO 205 colon = system: COLO 205 colon

Measured: growth

COc1ccc(CCNC(=S)NN)cc1OC
inactive: NCI-H23 lung 99.5% | NCI-H226 lung 106% | NCI-H322M lung 108% | HOP-62 NSCLC 117% | NCI-H460 lung 101% | HOP-92 NSCLC 94.8% | NCI-H522 lung 102% | A549/ATCC NSCLC 106% | 786-0 renal 109% | DU-145 prostate 106% | K-562 leukemia 101% | MALME-3M melanoma 124% | MDA-MB-231 breast 114% | RXF 393 renal 200% | SF-268 CNS 96% | SF-295 CNS 103% | SF-539 CNS 95% | UACC-257 melanoma 108% | M14 melanoma 104%

Cc1ccc([N+](=O)[O-])cc1Br
inactive: NCI-H23 lung 110% | NCI-H226 lung 98.4% | NCI-H322M lung 111% | HOP-62 NSCLC 89.4% | NCI-H460 lung 94.4% | HOP-92 NSCLC 106% | NCI-H522 lung 88% | A549/ATCC NSCLC 77.6% | 786-0 renal 96.6% | COLO 205 colon 99.9% | DU-145 prostate 110% | K-562 leukemia 86.3% | MALME-3M melanoma 102% | MDA-MB-231 breast 104% | RXF 393 renal 111% | SF-268 CNS 104% | SF-295 CNS 97.7% | SF-539 CNS 91.7% | UACC-257 melanoma 79.7% | M14 melanoma 95.1%

OC(CC(c1ccccc1)c1cccc2ccccc12)(c1ccccc1)c1ccccc1 (configuration not stated)
inactive: NCI-H23 lung 76.2% and 71.1% | NCI-H226 lung 77.9% and 79.1% | NCI-H322M lung 97.5% and 105% | HOP-62 NSCLC 94.6% and 97% | NCI-H460 lung 89.2% and 91.4% | HOP-92 NSCLC 49.5% and 58.4% | NCI-H522 lung 47.9% and 62.7% | A549/ATCC NSCLC 73.7% and 79.1% | 786-0 renal 85.7% and 79.7% | DU-145 prostate 108% and 103% | K-562 leukemia 92.9% and 67.2% | MALME-3M melanoma 101% and 104% | MDA-MB-231 breast 69.4% and 71.2% | RXF 393 renal 92.7% and 86.7% | SF-268 CNS 84.9% and 89.4% | SF-295 CNS 80% and 81.3% | SF-539 CNS 94.4% and 93.3% | UACC-257 melanoma 62.8% and 85.3%

O=C1C(=O)c2ccccc2C(O)=C1CC=C(Cl)Cl
inactive: NCI-H23 lung 67.6% and 71.5% | NCI-H226 lung 73.4% and 63.5% | NCI-H322M lung 75.8% and 58% | HOP-62 NSCLC 50.9% and 61.3% | NCI-H460 lung 17.1% and 17.9% | HOP-92 NSCLC 36.4% and 87.3% | NCI-H522 lung 43.7% and 42.1% | A549/ATCC NSCLC 56% and 44.5% | 786-0 renal 39.5% and 60% | DU-145 prostate 68% and 63.4% | K-562 leukemia 31% and 33% | MALME-3M melanoma 68.5% and 69.2% | MDA-MB-231 breast 72.8% and 71.8% | RXF 393 renal 51.8% and 71.7% | SF-268 CNS 45.2% and 53.9% | SF-295 CNS 38.5% and 14.4% | SF-539 CNS 44.7% and 55.6% | UACC-257 melanoma 43.2% and 74.3% | M14 melanoma 57.3% and 69%

C#CCOC(=O)C(N)CS (configuration not stated)
inactive: NCI-H23 lung 109% | NCI-H226 lung 99.9% | NCI-H322M lung 97.6% | HOP-62 NSCLC 93.2% | NCI-H460 lung 103% | HOP-92 NSCLC 93.9% | NCI-H522 lung 111% | A549/ATCC NSCLC 118% | 786-0 renal 106% | DU-145 prostate 113% | K-562 leukemia 102% | MALME-3M melanoma 96.6% | MDA-MB-231 breast 84.2% | RXF 393 renal 106% | SF-268 CNS 96.4% | SF-295 CNS 96.5% | SF-539 CNS 86.6% | UACC-257 melanoma 107%

O=C(O)COc1ccccc1F
inactive: NCI-H23 lung 106% | NCI-H226 lung 94.2% | NCI-H322M lung 106% | HOP-62 NSCLC 117% | NCI-H460 lung 101% | HOP-92 NSCLC 96.3% | NCI-H522 lung 106% | A549/ATCC NSCLC 110% | 786-0 renal 102% | COLO 205 colon 114% | DU-145 prostate 108% | K-562 leukemia 92.5% | MALME-3M melanoma 108% | MDA-MB-231 breast 115% | RXF 393 renal 92.3% | SF-268 CNS 107% | SF-295 CNS 106% | SF-539 CNS 97.4% | UACC-257 melanoma 115% | M14 melanoma 103%

O=c1[nH]nnc2cc(Cl)ccc12
inactive: NCI-H23 lung 94.4% and 92.2% | NCI-H226 lung 104% and 93.2% | NCI-H322M lung 110% and 115% | HOP-62 NSCLC 105% and 89.1% | NCI-H460 lung 114% and 101% | HOP-92 NSCLC 109% | NCI-H522 lung 103% and 106% | A549/ATCC NSCLC 101% | 786-0 renal 117% and 94.5% | DU-145 prostate 108% and 114% | K-562 leukemia 119% and 98.3% | MALME-3M melanoma 124% and 113% | MDA-MB-231 breast 105% and 97.6% | RXF 393 renal 119% and 111% | SF-268 CNS 101% and 95.4% | SF-295 CNS 103% | SF-539 CNS 104% and 106% | UACC-257 melanoma 98.6% and 105% | M14 melanoma 105%

CN(C=O)c1ccccc1
inactive: NCI-H23 lung 84.9% | NCI-H226 lung 75.3% | NCI-H322M lung 98.5% | HOP-62 NSCLC 92.3% | NCI-H460 lung 102% | HOP-92 NSCLC 84.2% | NCI-H522 lung 92.9% | A549/ATCC NSCLC 105% | 786-0 renal 97.1% | DU-145 prostate 103% | K-562 leukemia 97.7% | MALME-3M melanoma 87.3% | MDA-MB-231 breast 84.6% | RXF 393 renal 105% | SF-268 CNS 103% | SF-295 CNS 92.8% | SF-539 CNS 92.9% | UACC-257 melanoma 103% | M14 melanoma 95.8%

CSc1nc(N)c(N)c(N)n1
inactive: NCI-H23 lung 97.9% | NCI-H226 lung 91.9% | NCI-H322M lung 106% | HOP-62 NSCLC 92.6% | NCI-H460 lung 104% | HOP-92 NSCLC 86.6% | NCI-H522 lung 70.1% | A549/ATCC NSCLC 95.1% | 786-0 renal 109% | COLO 205 colon 117% | DU-145 prostate 106% | K-562 leukemia 101% | MALME-3M melanoma 96.6% | MDA-MB-231 breast 97.6% | RXF 393 renal 115% | SF-268 CNS 107% | SF-295 CNS 108% | SF-539 CNS 103% | UACC-257 melanoma 96.9% | M14 melanoma 102%

COc1ccc(COC=O)cc1
inactive: NCI-H23 lung 97.3% | NCI-H226 lung 100% | NCI-H322M lung 99.1% | HOP-62 NSCLC 98.4% | NCI-H460 lung 104% | HOP-92 NSCLC 109% | A549/ATCC NSCLC 106% | 786-0 renal 103% | COLO 205 colon 108% | DU-145 prostate 98.7% | K-562 leukemia 96.5% | MALME-3M melanoma 102% | MDA-MB-231 breast 112% | RXF 393 renal 110% | SF-268 CNS 95.9% | SF-295 CNS 101% | SF-539 CNS 105% | UACC-257 melanoma 98.5%

OCCCc1ccccc1
inactive: NCI-H23 lung 107% | NCI-H226 lung 99% | NCI-H322M lung 76.2% | HOP-62 NSCLC 101% | NCI-H460 lung 112% | HOP-92 NSCLC 94.7% | NCI-H522 lung 110% | A549/ATCC NSCLC 99.8% | 786-0 renal 110% | DU-145 prostate 118% | K-562 leukemia 121% | MALME-3M melanoma 75.8% | MDA-MB-231 breast 97.8% | RXF 393 renal 105% | SF-268 CNS 108% | SF-295 CNS 107% | SF-539 CNS 112% | UACC-257 melanoma 102% | M14 melanoma 100%

COc1ccc(/C=N/Nc2nc3ccccc3s2)cc1
inactive: NCI-H23 lung 105% | NCI-H226 lung 99.4% | NCI-H322M lung 86.7% | HOP-62 NSCLC 91.9% | NCI-H460 lung 97.3% | HOP-92 NSCLC 81.6% | NCI-H522 lung 89% | A549/ATCC NSCLC 93.9% | 786-0 renal 111% | DU-145 prostate 105% | K-562 leukemia 93.2% | MALME-3M melanoma 44.2% | MDA-MB-231 breast 86% | RXF 393 renal 97.5% | SF-268 CNS 106% | SF-295 CNS 97.1% | SF-539 CNS 94% | UACC-257 melanoma 103% | M14 melanoma 87.7%

CCC(=O)Oc1ccc(OCc2ccccc2)cc1
inactive: NCI-H23 lung 85.5% and 83.8% | NCI-H226 lung 104% and 103% | NCI-H322M lung 120% and 92.3% | HOP-62 NSCLC 107% and 94.8% | NCI-H460 lung 99.4% and 93.7% | HOP-92 NSCLC 89.1% | NCI-H522 lung 88.3% and 77% | A549/ATCC NSCLC 99.7% and 102% | 786-0 renal 81.5% and 79.6% | DU-145 prostate 96.9% and 88.9% | K-562 leukemia 86% and 88.4% | MALME-3M melanoma 107% and 86.6% | MDA-MB-231 breast 60.1% and 68.4% | RXF 393 renal 94% and 100% | SF-268 CNS 75% and 85.5% | SF-295 CNS 95.4% and 75.9% | SF-539 CNS 56.2% and 65.3% | UACC-257 melanoma 130% and 108% | M14 melanoma 101% and 77.3%
